# Data: PubChem BioAssay (Tox21)
# Records with an inconclusive call do not appear. A call without a number means that no potency is given here. Active and inactive are the calls of the source. Unless noted, calls come from the whole dose curve; as a rule, active = well fitted curve in the direction sought with a large enough effect in the repeat runs; inconclusive = weak or mixed curves; inactive = no such curve, though single readings can be large; an effect the other way counts as inactive or inconclusive.
# Columns and labels:
# [1] = qHTS assay to identify small molecule antagonists of the vitamin D receptor (VDR) signaling pathway - cell viability counter screen (AID 743225); note: nearly all actives have a fitted effect of over 50% in size
# In short: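 HEK293T VDR-bla; cpd + 1a,25-(OH)2D3 3 nM final, 16 h 37C/5% CO2; B/G FRET substrate 2 h RT; then CellTiter-Glo 30 min RT, luminescence.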
# [2] = qHTS assay to identify small molecule agonists of the NFkB signaling pathway (AID 1159509; active = well fitted curve in the direction sought with a large enough effect in the signal ratio in the repeat runs, not every such curve was filed as active; the % refers to the signal ratio; note: series mostly up to about 61 µM)
# In short: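 Readout: FRET fluorescence, 405 nm excitation, 460/530 nm emission; beta-lactamase expression disrupts FRET. Cells: ME-180 stably carrying NF-kB-driven bla reporter. Compound exposure 5 hr, 37 C, 5% CO2.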
# [3] = qHTS assay to identify small molecule agonists of the NFkB signaling pathway - cell viability counter screen (AID 1159515; calls by dose curve; note: series mostly up to about 61 µM; nearly all actives have a fitted effect of over 55% in size)
# In short: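 Tox21 library compounds were tested for cytotoxicity against NFkB-bla ME-180 cells during a 5 hr exposure at 37 C. CellTiter-Glo luminescence served as the viability read-out.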
# [4] = qHTS assay to identify small molecule agonists of the endoplasmic reticulum stress response signaling pathway (AID 1159516; active = well fitted activation curve with a large enough effect in the signal ratio in the repeat runs, not every such curve was filed as active; the % refers to the signal ratio)
# In short: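 Fluorescence at 460 and 530 nm (405 nm excitation) reports beta-lactamase from an ER stress response element in HeLa cells treated 5 hr at 37 C.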
# [5] = qHTS assay to identify small molecule antagonists of the retinoid-related orphan receptor gamma (ROR-gamma) signaling pathway - cell viability counter screen (AID 1159520); note: nearly all actives have a fitted effect of over 50% in size
# In short: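 Tet-on ROR gamma CHO cells (1,000/well) were plated 4 hr, given compounds in DMSO for 2 hr at 37 C, then induced with 1 uM final doxycycline for 16 hr. Viability was read as ATP by CellTiter-Glo luminescence after 30 min.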
# [6] = target: Nuclear receptor ROR-gamma (Homo sapiens) (UniProt P51449); assay: qHTS assay to identify small molecule antagonists of the retinoid-related orphan receptor gamma (ROR-gamma) signaling pathway (AID 1159521; note: nearly all actives have a fitted effect of over 50% in size; note: potency is the fitted concentration of half-maximal effect)
# In short: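 Cells were plated, rested 4 h at 37 C, exposed to compounds for 2 h, then given 1 uM final doxycycline hyclate to induce RORγ expression. After 16 h, ONE-Glo luminescence from the ROR response element reporter was measured.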
# [7] = qHTS assay to identify small molecule agonists of the AP-1 signaling pathway - cell viability counter screen (AID 1159525; calls by dose curve; note: nearly all actives have a fitted effect of over 55% in size)
# In short: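 Each titration point was normalised to DMSO and tetra n-octyl ammonium bromide controls. The read was Cell Titer Glo luminescence after 30 min at RT, following 5 h compound exposure of ME-180 AP-1-bla cells at 37 °C.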
# [8] = target: Retinoic acid receptor RXR-alpha (Homo sapiens) (UniProt P19793); assay: qHTS assay to identify small molecule agonists of the RXR signaling pathway (AID 1159527; calls by dose curve; note: nearly all actives have a fitted effect of over 35% in size)
# Chain of Retinoic acid receptor RXR-alpha (Homo sapiens) (P19793 whole entry, looked up): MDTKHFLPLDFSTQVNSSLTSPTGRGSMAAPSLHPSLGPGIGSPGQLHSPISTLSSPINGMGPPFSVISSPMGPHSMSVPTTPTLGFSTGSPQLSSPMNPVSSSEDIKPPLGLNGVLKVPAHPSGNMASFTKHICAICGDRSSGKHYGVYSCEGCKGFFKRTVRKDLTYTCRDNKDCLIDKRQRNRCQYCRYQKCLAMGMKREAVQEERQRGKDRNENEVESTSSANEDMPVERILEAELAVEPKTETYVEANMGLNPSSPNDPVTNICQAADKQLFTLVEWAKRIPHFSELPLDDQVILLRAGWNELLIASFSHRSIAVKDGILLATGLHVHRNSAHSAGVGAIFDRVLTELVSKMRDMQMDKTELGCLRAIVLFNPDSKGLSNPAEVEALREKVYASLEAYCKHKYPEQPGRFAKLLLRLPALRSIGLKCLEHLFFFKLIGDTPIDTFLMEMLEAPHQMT
# In short: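 Cells plated at 2,000/well, rested 5 hr at 37 C, pin-dosed with DMSO compound solutions, incubated 16 hr, then loaded with B/G FRET substrate for 2 hr at RT before dual-emission fluorescence reading.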
# [9] = qHTS assay to identify small molecule antagonists of the retinoid acid receptor (RAR) signaling pathway - cell viability counter screen (AID 1159551); note: nearly all actives have a fitted effect of over 35% in size
# In short: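 In this counter screen, the RARE-luciferase line C3RL4 was exposed for 6 h at 37 C and 5% CO2 to compounds with retinol at 1 uM final. Cellular ATP, read by luminescence, served as the viability measure.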
# [10] = qHTS assay to identify small molecule agonists of the retinoic acid receptor (RAR) signaling pathway (AID 1159553); note: potency is the fitted concentration of half-maximal effect
# In short: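 In this cell-based screen, 1,000 C3RL4 cells per well were cultured overnight, dosed with test chemicals in DMSO for 6 hr, and assessed for RARE luciferase luminescence.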
# [11] = qHTS assay to identify small molecule agonists of the AP-1 signaling pathway (AID 1159526; calls by dose curve)
# [12] = qHTS assay to identify small molecule antagonists of the retinoic acid receptor (RAR) signaling pathway (AID 1159552; note: nearly all actives have a fitted effect of over 50% in size)
# In short: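 Retinol at 1 uM final stimulated RARE-luciferase expression in C3RL4 cells exposed to test compounds for 6 hr at 37 C. Reduced luminescence, read 30 min after detection reagent, indicated pathway antagonism.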
# [13] = qHTS assay to identify small molecule agonists of the RXR signaling pathway - cell viability counter screen (AID 1159529)
# In short: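 Steps: seed RXR-alpha-UAS-bla HEK 293T cells in assay medium containing 2% charcoal-stripped FBS; incubate 5 hr; add compounds in DMSO; incubate 16 hr at 37 C; after the bla read, add CellTiter-Glo and read luminescence at 30 min.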
# [14] = qHTS assay to identify small molecule agonists of the endoplasmic reticulum stress response signaling pathway - cell viability counter screen (AID 1159517; calls by dose curve)
# In short: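 Cytotoxicity of test compounds toward ESRE-bla HeLa cells was assessed after 5 hr exposure. The luminescent CellTiter-Glo signal was measured 30 min after reagent addition.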
Structure (SMILES),Potency [1],outcome [2],Potency [3],outcome [4],Potency [5],Potency [6],Potency [7],Potency [8],Potency [9],Potency [10],outcome [11],Potency [12],Potency [13],Potency [14]
O=C(O)C(F)(F)C(F)(F)C(F)(F)C(F)(F)C(F)(F)C(F)(F)C(F)(F)C(F)(F)C(F)(F)F,inactive,inactive,inactive,inactive,inactive,inactive,inactive,inactive,inactive,inactive,–,–,–,–
CC(C)N(C(=O)COc1nnc(C(F)(F)F)s1)c1ccc(F)cc1,inactive,inactive,inactive,inactive,inactive,–,inactive,–,inactive,–,inactive,inactive,–,–
CC(=O)CCC(C)=O,inactive,inactive,inactive,inactive,inactive,–,inactive,–,inactive,–,inactive,–,inactive,–
O=[N+]([O-])c1ccccc1CCl,inactive,inactive,inactive,–,inactive,inactive,inactive,inactive,inactive,–,–,–,inactive,inactive
CCCC(=O)Cl,inactive,inactive,inactive,inactive,inactive,inactive,inactive,–,inactive,inactive,inactive,inactive,inactive,–
CN(C)c1ccc(N(C)C)cc1,inactive,inactive,inactive,inactive,inactive,–,inactive,–,inactive,12.2 µM (active),–,inactive,inactive,–
COP(=S)(OC)Oc1cc(Cl)c(I)cc1Cl,inactive,inactive,inactive,inactive,inactive,inactive,inactive,inactive,inactive,inactive,–,inactive,inactive,–
O=C(O)c1ccccc1C(=O)Nc1cccc2ccccc12,inactive,inactive,inactive,–,inactive,inactive,inactive,inactive,inactive,inactive,–,inactive,inactive,inactive
O=C(NCc1cccnc1)Nc1ccc([N+](=O)[O-])cc1,–,inactive,inactive,–,inactive,inactive,inactive,–,inactive,inactive,inactive,inactive,inactive,inactive
CC(Cl)C(C)Cl (centres undefined),inactive,inactive,inactive,inactive,inactive,–,inactive,inactive,inactive,–,inactive,inactive,inactive,–
C[C@@H]1CC[C@H]2[C@@H](C)C(=O)O[C@@H]3O[C@@]4(C)CC[C@@H]1[C@]32OO4,inactive,inactive,inactive,inactive,inactive,0.237 µM (active),inactive,–,inactive,–,inactive,–,inactive,–
COP(=S)(OC)Oc1ccc([N+](=O)[O-])cc1Cl,inactive,inactive,inactive,inactive,inactive,43.3 µM (active),inactive,–,inactive,–,inactive,inactive,–,–
CNC(C)Cc1ccccc1OC (centres undefined),inactive,inactive,inactive,–,inactive,inactive,inactive,inactive,inactive,inactive,inactive,inactive,–,inactive
Sc1ccccc1Cl,inactive,inactive,inactive,inactive,inactive,–,inactive,inactive,inactive,inactive,inactive,inactive,–,–
CCOP(=O)(OCC)Oc1ccc([N+](=O)[O-])cc1,inactive,inactive,inactive,–,inactive,inactive,inactive,inactive,inactive,inactive,inactive,inactive,inactive,inactive
CCOC(=O)[C@]1(c2ccccc2)Oc2ccccc2[C@@H]1N,–,inactive,inactive,–,inactive,inactive,inactive,–,inactive,inactive,–,inactive,inactive,inactive
OC(c1ccc(Cl)cc1)(c1ccc(Cl)cc1)c1cccnc1,–,inactive,inactive,–,inactive,54.5 µM (active),inactive,–,inactive,inactive,–,inactive,inactive,inactive
Cc1cc(=O)[nH]o1,inactive,inactive,inactive,inactive,inactive,–,inactive,inactive,inactive,–,inactive,–,inactive,–
ClCCCCBr,inactive,inactive,inactive,inactive,inactive,–,inactive,inactive,inactive,inactive,inactive,inactive,inactive,–
C=CC(C)=O,inactive,inactive,inactive,inactive,inactive,–,inactive,inactive,inactive,–,inactive,–,inactive,–
C[C@H]1CNCCc2ccc(Cl)cc21,inactive,inactive,inactive,inactive,inactive,inactive,inactive,inactive,inactive,inactive,–,inactive,inactive,–
Cl/C=C\Cl,inactive,inactive,inactive,inactive,inactive,inactive,inactive,inactive,–,inactive,inactive,inactive,inactive,–
COC(C)(C)CCC[C@H](C)C/C=C/C(C)=C/C(=O)OC(C)C,–,inactive,inactive,inactive,inactive,inactive,inactive,–,inactive,inactive,inactive,inactive,inactive,–
